According to PubChem BioAssay (NCI):
Compounds without any hit were thinned out: in the full panel of roughly 83,000, 20% have a hit.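 Growth was measured after 48 h exposure to one concentration of compound in 96-well plates. Values under 10 count as active.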 A number with no mark means an inactive call. Calls of active or inactive are those of the source.

What follows are compounds tested on A498 renal (assay: NCI-60 one-dose screen, 48 h (100 = growth as untreated, 0 = no growth, -100 = all killed)). Conditions: 10 µM.
Experimental: Growth inhibition of the A498 human tumor cell line is measured as a screen for anti-cancer activity. Cells are grown in 96 well plates and exposed to the test compound for 48 hours. Compounds are tested at a single concentration, which is 10^-5 M for most compounds. The reported endpoint is percent growth (GI% or GIPRCNT), where numbers from 0 - 100% represent growth inhibition, and numbers from -100% - 0 represent cell death. For example, a value of 40 represents 60% growth inhibition. A value of 0 means no net growth occurred over the course of the experiment. A value of -40 indicates 40% of cells at the beginning of the experiment died by the end of the experiment. A value of -100 means all cells are dead at the end of the experiment.
NCI-60 Human Tumor Cell Lines Screen was performed using the standard one-dose NCI protocol, which is described in more detail at https://dtp.cancer.gov/discovery_development/nci-60/default.htm.
Compounds with GIPRCNT values below 10 were considered active. Activity score was based on GIPRCNT using the following formula: […]
Score is 0 for GIPRCNT values of 100 or above, 50 for GIPRCNT values of 0, and 100 for GIPRCNT values of -100.

SMILES	growth
Nc1ncnc2c1ncn2C1(CO)OCC(O)C(O)C1O (stereo not given)	108%
O=C(Nc1ccc(OS(=O)(=O)c2ccccc2)cc1)C1CCCCC1	105%
NS(=O)(=O)c1ccc(N2N=C(c3ccccc3)CCC2=O)cc1	83%
O=S(=O)(Oc1ccc(-c2ccc3sccc3c2)cc1)c1ccccc1	89.2%
CCCN(CCC)C(=O)[C@H](CC)[C@@H]1CC[C@@H](C)[C@@H]([C@H](C)[C@@H](O)[C@@H](C)C(=O)[C@H](CC)C2O[C@]3(C=C[C@@H](O)[C@]4(CC[C@@](C)([C@H]5CC[C@](O)(CC)[C@H](C)O5)O4)O3)[C@H](C)C[C@@H]2C)O1 (stereo not given in full)	-20.3% (active)
O=C(CCn1cnc2c(cc(-c3ccccc3)n2-c2ccccc2)c1=O)Nc1ccc(F)cc1	63.8%
N#Cc1cnn(C(=O)c2nn(-c3ccc(Cl)cc3)cc2O)c1N	48.6%
O=C1CSC(=S)N1/N=C/c1ccc(Cl)s1	103%
O=C(N/N=C/c1cc([N+](=O)[O-])ccc1O)c1cccc2ccccc12	62.4%
O=C(Cn1cc(CO)nn1)Nc1nc2ccccc2s1	118%
COc1ccc2c(c1)C(CC(=O)NN)CCC2 (stereo not given)	93.2%
COc1ccc(/C=C2\CCCC3=C2NC(N)=NC3c2ccc(OC)cc2)cc1 (stereo not given)	84.5%
O=C(c1ccccc1)N(C(=O)c1ccccc1)N1CCCC1	106%
Cc1[nH]c2ccccc2c1/C=N/Nc1ncnc2sc3c(c12)CCN(CC(=O)OC(C)(C)C)C3	51.8%
Cc1cc(C(C#N)c2ccc(Cl)cc2)c(Cl)cc1NC(=O)c1cc(I)cc(I)c1O (stereo not given)	-37% (active)
CN(C)CCCOc1ccc(NC2=C(Cl)C(=O)C(Nc3ccc(OCCCN(C)C)cc3)=C(Cl)C2=O)cc1	-49% (active)
CC(C)(C)OC(=O)CN1CCc2c(sc3ncnc(N/N=C/c4cccc5ccccc45)c23)C1	52.4%
C[C@H]1[C@H](OC(=O)CCC(=O)O)O[C@@H]2O[C@]3(C)CC[C@H]4[C@H](C)CC[C@@H]1[C@@]24OO3	80.6%
CNS(=O)(=O)Oc1ccc(-c2sc3cc(OS(=O)(=O)NC)ccc3c2C(=O)c2ccc(OCCN3CCCCC3)cc2)cc1	76.2%
Cc1ccc(/C=C/C(=O)C(=O)/C=C/c2ccc(C)cc2)cc1	101%

SMILES	growth
COc1cc2cc(Oc3ccc(NC(=O)Nc4ccc(Cl)c(Cl)c4)cc3)c(C)nc2cc1OC	35.8%
CC(=O)N[C@H](C(=O)N[C@@H](CCCNC(=N)N)C(=O)N[C@@H](CCCCN)C(=O)N[C@@H](CCCNC(=N)N)C(=O)N[C@]1(C)CCCCCC/C=C\CCC[C@@](C)(C(=O)N[C@@H](CCCNC(=N)N)C(=O)N[C@@H](CCC(=O)O)C(=O)N[C@@H](CC(C)C)C(=O)N[C@H](C(=O)N[C@@H](CCC(=O)O)C(N)=O)C(C)C)NC(=O)[C@H](CCC(N)=O)NC(=O)[C@H](CC(C)C)NC(=O)[C@H](CC(C)C)NC(=O)[C@H](CCCNC(=N)N)NC(=O)[C@H](CCCNC(=N)N)NC(=O)[C@H](CC(C)C)NC1=O)C(C)C	1.28% (active)
COc1ccc(-c2n[nH]nc2-c2cc(OC)c3c(c2OC)OCO3)cc1	14.9%
C[C@]12CC[C@@H]3c4ccc(O)cc4CC[C@H]3[C@@H]1CC[C@@H]2NS(=O)(=O)c1ccc(C(F)(F)F)cc1	61.3%
O=C1C=C(Nc2cccc(Br)c2)c2ccccc2C1=O	88.6%
O=C(/C=C/c1cccc(B(O)O)c1)c1cccc(B(O)O)c1	65.5%
O=c1[nH]c(=O)n(C2C[C@H](O)[C@@H](CO)O2)cc1C(F)(F)F (stereo not given in full)	118%
COC(=O)C1(O)NC(=C(C#N)C#N)C(C#N)=C1C(=O)c1ccc(OC)c(OC)c1 (stereo not given)	93.6%
COc1cc(/C=C2\CCCC3C2=Nc2ccccc2NC3c2cc(OC)c(OC)c(OC)c2)cc(OC)c1OC (stereo not given)	-22.4% (active)
CCOC(=O)CN(c1sc(C)c(C)c1C(=O)OCC)S(=O)(=O)c1ccc(C)cc1	106%
COc1cc2cc(Oc3ccc(NC(=O)c4ccc(Cl)c(C(F)(F)F)c4)cc3)c(C)nc2cc1OC	24.3%
COc1ccc(N=Nc2cc(OC)c(OC)c(OC)c2)cc1	73.5%
CC(C)(C)c1ccc(S(=O)(=O)N[C@H]2CC[C@H]3[C@@H]4CCc5cc(O)ccc5[C@H]4CC[C@]23C)cc1	33.6%
CN(C)CCCN1c2ccccc2CCc2ccc(Cl)cc21	39.9%
CC[C@@H](C(=O)[C@@H](C)[C@@H](O)[C@H](C)[C@@H]1O[C@@H]([C@@H](CC)C(=O)N(CC)CC)CC[C@@H]1C)C1O[C@]2(C=CC(=O)[C@]3(CC[C@@](C)([C@H]4CC[C@](O)(CC)[C@H](C)O4)O3)O2)[C@H](C)C[C@@H]1C (stereo not given in full)	36.6%
COc1cc(/C=C/c2cc(/C=C/c3ccc(O)c(OC)c3)n(C(=O)Nc3ccccc3Cl)n2)ccc1O	-11.8% (active)
O=C(COc1cccc(/C=C2\CSc3ccc(Cl)cc3C2=O)c1)c1ccc(Cl)cc1	91.3%
CCOC(=O)c1cc(C(=O)c2ccc(F)cc2F)n2ccccc12	87.9%
Cc1c[nH]c(=O)n(Cc2nnc(CCC(=O)c3nc4ccccc4[nH]3)o2)c1=O	11.5%
COc1nc2c(c(=O)n1C)CN(c1ccccc1)C(=O)C(C)N2 (stereo not given)	115%
